HT1080 IDH1KD tx = qHTS for induction of synthetic lethality in tumor cells producing 2HG: qHTS for the HT-1080-IDH1KD cell line; HT-1080 IDH1 knockdown viability, ATP luminescence, 48 h; Potency, µM (top dose mostly 46.1 µM), for inactives: top-dose activity, negative = toxicity, hits mostly cytotoxic; 360,000 compounds, 2% hits; AID 686971, 2013;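 note: potency is the fitted concentration of half-maximal effect; 0% = DMSO wells and -100% = cell-free medium wells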
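Using the IDH1-knockdown HT-1080 line run in the same batch and compound series as the NT line, viability after 48 h at 37 °C was determined by CellTiter-Glo luminescence and expressed as % activity.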
TDP1 cell CPT = qHTS for Inhibitors of human tyrosyl-DNA phosphodiesterase 1 (TDP1): qHTS in cells in presence of CPT; Potency, µM (doses to about 46.2 µM), inactives show at the top dose activity change, negative = growth inhibition, actives largely listed as inhibitors; 420,000 compounds, 12% hits; chicken DT40 Tdp1-/-;hTDP1 cells + 20 nM CPT, ATP luminescence, 48 h; note: potency is the fitted concentration of half-maximal effect; nearly all actives have a fitted effect of over 55% in size
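Cell growth measured by CellTiter-Glo luminescence after a minimum 48 h, 37 C compound exposure with 20 nM CPT in Tdp1-knockout DT40 cells stably expressing hTDP1, seeded 400/well; qHTS titration format.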
DT40 TDP1 no CPT = qHTS for Inhibitors of human tyrosyl-DNA phosphodiesterase 1 (TDP1): qHTS in cells in absence of CPT. DT40 Tdp1-/- hTDP1 cells, no CPT, ATP luminescence, 48 h. Potency, µM (titrated, usually from 46.2 µM), without a hit: at the top dose activity change, negative = growth inhibition, actives largely listed as inhibitors. 420,000 compounds, 15% hits; note: potency is the fitted concentration of half-maximal effect; nearly all actives have a fitted effect of over 55% in size
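Growth kinetics read by CellTiter-Glo luminescence after ≥48 hr at 37 °C. Cells: DT40 Tdp1-/- stably carrying human TDP1, 400 per well, compound exposure in the absence of CPT (DMSO vehicle).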
IL1B secr inh = qHTS for Inhibitors of Inflammasome Signaling: IL-1-beta AlphaLISA Primary Screen | THP-1 LPS/ATP IL-1B secretion, AlphaLISA, 16 h; hits give low values | activity change, % at 57.5 µM | 360,000 compounds, 4.7% hits | AID 743279, 2014; in the data active = activity change below about -50%; inconclusive = mostly about -30% to -49%
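Secreted IL-1B measured by AlphaLISA bead assay after 16 h compound exposure of THP-1 cells; compounds (final up to 57.5 uM) added 1 h before LPS (250 ng/mL) and ATP (1.25 mM) stimulation; lower signal means less secretion.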
HT1080-NT tox = qHTS for induction of synthetic lethality in tumor cells producing 2HG: qHTS for the HT-1080-NT fibrosarcoma cell line | HT-1080-NT fibrosarcoma viability, CellTiter-Glo ATP luminescence, 48 h | Potency, µM (series often up to 46.1 µM), for inactives: at the top dose activity, negative = less viability, hits mostly cytotoxic | 360,000 compounds, 1.6% hits | AID 686970, 2013;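 note: NT is the 2HG producing partner of a matched IDH1 knockdown line; potency is the fitted concentration of half-maximal effect; 0% = DMSO-treated cells and -100% = media-only wells without cells; nearly all actives have a fitted effect of over 55% in size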
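Toxicity toward the 2HG-producing NT line was scored as %Activity, normalised to DMSO and no-cell wells, from CellTiter-Glo luminescence after 48 hours' treatment.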
Numbers without * were called inactive; [ ] = remark or other dose. This is a sample that favours compounds with a hit; in the whole collection about 19% have one here. Unless noted, calls come from the whole dose curve; as a rule, active = well fitted curve in the direction sought with a large enough effect; inconclusive = small, poorly fitted or top-dose-only effect, or another doubt; inactive = no such curve, though single readings can be large; an effect the other way counts as inactive or inconclusive. Unless noted, % is set by controls: 0 for no effect and ±100 for the full control effect.

COc1ccccc1CNc1cc(-c2ccccc2C)ncn1 was read as TDP1 cell CPT 4.11µM* and DT40 TDP1 no CPT 4.11µM*.
Cn1c2ccccc2c(=O)c2cc(C#CC3=CCCCC3)ccc21 was read as HT1080 IDH1KD tx -6.2%, TDP1 cell CPT 7.31µM*, DT40 TDP1 no CPT 18.4µM*, IL1B secr inh 0.0 and HT1080-NT tox 4.2%.
O=C(Nc1ccccc1O)N1c2ccccc2Sc2ccccc21 was read as HT1080 IDH1KD tx -4.8%, TDP1 cell CPT 0.8%, DT40 TDP1 no CPT 22.7%, IL1B secr inh 9.6 and HT1080-NT tox -12.6%.
Screening CC(=O)Nc1ccc(OCCOc2ccc(/C=C3\C(=N)N4N=C(C(C)C)SC4=NC3=O)cc2)cc1 returned HT1080 IDH1KD tx 4.1%, TDP1 cell CPT -1.4%, DT40 TDP1 no CPT -0.2%, IL1B secr inh 1.6 and HT1080-NT tox 5.4%.
Screening COc1ccc(C(=O)NC(C(=O)NCc2ccccn2)C(C)C)cc1 (stereo unspecified) returned HT1080 IDH1KD tx 0.7%, TDP1 cell CPT 1.8%, DT40 TDP1 no CPT -6.9%, IL1B secr inh 17.2 and HT1080-NT tox 6.5%.
CCC(=O)NN1CCc2cc3ccc(C)cc3nc21 was read as HT1080 IDH1KD tx 0.3%, TDP1 cell CPT 31.1%, DT40 TDP1 no CPT 7.2%, IL1B secr inh 21.5 and HT1080-NT tox 4.2%.
N#Cc1ccc(CN2CCN(CC(=O)NCCc3ccc(Cl)cc3Cl)CC2)cc1 was read as HT1080 IDH1KD tx inconclusive, TDP1 cell CPT 20.6µM*, DT40 TDP1 no CPT 20.6µM*, IL1B secr inh inconclusive and HT1080-NT tox inconclusive.
`COc1cccc(-c2ncc3ccccc3c2COC(=O)N2CCOCC2)c1` gave HT1080 IDH1KD tx 6.4%, TDP1 cell CPT inconclusive, DT40 TDP1 no CPT inconclusive, IL1B secr inh -21.2 and HT1080-NT tox -4.0%.
N#C/C(C(=O)N1CCOCC1)=c1/s/c(=C\c2ccccn2)c(=O)n1-c1ccccc1 was read as HT1080 IDH1KD tx -0.8%, TDP1 cell CPT 4.5%, DT40 TDP1 no CPT 3.1%, IL1B secr inh 4.5 and HT1080-NT tox 8.6%.
`CCN1CN(CCc2ccccc2)CNC1=S` gave HT1080 IDH1KD tx 9.5%, TDP1 cell CPT -3.9%, DT40 TDP1 no CPT -1.3%, IL1B secr inh 25.3 and HT1080-NT tox 1.1%.
`C=C(C)c1cccc(C(C)(C)NC(=O)N2CCCC(C(N)=O)C2)c1` (stereo unspecified) gave HT1080 IDH1KD tx -5.0%, TDP1 cell CPT -0.8%, DT40 TDP1 no CPT -40.0%, IL1B secr inh -9.1 and HT1080-NT tox -4.2%.
For COc1ccc(C(=O)C(CN2CCCC2)c2ccccc2)cc1 (stereo unspecified) the results were HT1080 IDH1KD tx 12.6µM*, TDP1 cell CPT 3.98µM*, DT40 TDP1 no CPT 3.16µM*, IL1B secr inh -108.7* and HT1080-NT tox 11.2µM*.
For COc1ccccc1C1=CC(=O)C[C@H](c2ccc3c(c2)OCO3)C1 the results were HT1080 IDH1KD tx inconclusive, TDP1 cell CPT 16.4µM*, DT40 TDP1 no CPT 18.4µM*, IL1B secr inh -5.0 and HT1080-NT tox inconclusive.
`Cc1cc(=O)oc2cc(NC(=O)CN3C(=O)NC(C)(c4ccccc4)C3=O)ccc12` (stereo unspecified) gave HT1080 IDH1KD tx 1.7%, TDP1 cell CPT 9.6%, DT40 TDP1 no CPT -15.3%, IL1B secr inh -0.3 and HT1080-NT tox 11.9%.
Screening CCc1ccccc1NC(=O)c1ccc2c(c1)nnn2C1CCCC1 returned TDP1 cell CPT 25.9µM* and DT40 TDP1 no CPT inconclusive.
COc1ccc(C#Cc2ccc3c(=O)c4ccccc4n(C)c3c2)cc1 was read as HT1080 IDH1KD tx 2.8%, TDP1 cell CPT inconclusive, DT40 TDP1 no CPT 18.4µM*, IL1B secr inh 33.7 and HT1080-NT tox 1.3%.
`Cc1cccc(NC(=S)NCC(C)CSc2ccc(Cl)cc2)c1` (stereo unspecified) gave HT1080 IDH1KD tx inconclusive, TDP1 cell CPT inconclusive, DT40 TDP1 no CPT 16.4µM*, IL1B secr inh -9.4 and HT1080-NT tox inconclusive.
For Nc1cc2c(cc1Cl)-c1ccc([N+](=O)[O-])cc1C2=NO the results were HT1080 IDH1KD tx inconclusive, TDP1 cell CPT 8.2µM*, DT40 TDP1 no CPT 7.31µM*, IL1B secr inh 2.5 and HT1080-NT tox 20.5%.
`CCOC(=O)c1c(NC(=O)CSc2ncccn2)sc2c1CC(C)(C)NC2(C)C` gave HT1080 IDH1KD tx -15.8%, TDP1 cell CPT -1.6%, DT40 TDP1 no CPT -1.7%, IL1B secr inh -57.5* and HT1080-NT tox -15.8%.
For COc1cccc(-c2csc(N3CCN(C(=S)Nc4cccc(C)c4)CC3)n2)c1 the results were HT1080 IDH1KD tx -14.0%, TDP1 cell CPT -29.4%, DT40 TDP1 no CPT inconclusive, IL1B secr inh inconclusive and HT1080-NT tox -22.2%.
For CNC(=O)c1cc(Oc2ccc(NC(=O)Nc3ccc(Cl)c(C(F)(F)F)c3)cc2)ccn1 the results were HT1080 IDH1KD tx inconclusive, TDP1 cell CPT 20.6µM*, DT40 TDP1 no CPT 23.1µM*, IL1B secr inh -102.2* and HT1080-NT tox inconclusive.
O=C(CSc1nnnn1-c1cccc2c1CCCC2)N1CCOCC1 was read as HT1080 IDH1KD tx 0.0%, TDP1 cell CPT -13.4%, DT40 TDP1 no CPT -26.9%, IL1B secr inh 20.1 and HT1080-NT tox 0.0%.
For CCc1cccc(NC(=O)Cc2ccc(OC)c(OC)c2)c1 the results were HT1080 IDH1KD tx -10.4%, TDP1 cell CPT inconclusive, DT40 TDP1 no CPT 13µM*, IL1B secr inh -5.8 and HT1080-NT tox -9.9%.
Screening CCN1CCN(CCC(=O)Nc2cccc(OC)c2)CC1 returned HT1080 IDH1KD tx -0.9%, TDP1 cell CPT -27.5%, DT40 TDP1 no CPT 5.5%, IL1B secr inh -11.6 and HT1080-NT tox 2.0%.
`COc1ccc(OC)c(-c2csc(NC(=O)Cc3cccs3)n2)c1` gave HT1080 IDH1KD tx -0.7%, TDP1 cell CPT -6.7%, DT40 TDP1 no CPT inconclusive, IL1B secr inh -17.5 and HT1080-NT tox -2.4%.
`COc1ccc(S(=O)(=O)N2CCCc3ccccc32)cc1OC` gave HT1080 IDH1KD tx inconclusive, TDP1 cell CPT inconclusive, DT40 TDP1 no CPT -16.0%, IL1B secr inh 52.6 and HT1080-NT tox -20.7%.
CCOc1ccc(NC(=O)CN2CCCC2c2cccs2)cc1S(=O)(=O)N1CCCCC1 (stereo unspecified) was read as HT1080 IDH1KD tx -3.0%, TDP1 cell CPT 14.6µM*, DT40 TDP1 no CPT 14.6µM*, IL1B secr inh -7.9 and HT1080-NT tox 0.7%.
